Compound activity deposited in PubChem BioAssay by NMMLSC.
Rows were chosen to be rich in hits. Some 0.93% of all compounds tested hit in one or more screens of this group.
LAP4-GFP MLPCN: alters LAP4-GFP fluorescence in TOR pathway yeast screen; AID 2023; GFP response vs DMSO, % at 10 µM; S. cerevisiae LAP4-GFP multiplex, flow cytometry GFP, 3 h; median GFP as percent of DMSO wells; 0.34% of 320,000 active;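 active = GFP response vs DMSO above a set limit, about the screen mean plus 3 SD, cut at about 150% in these data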
CIT2-GFP yeast: modulators of TOR pathway CIT2-GFP in S. cerevisiae; S. cerevisiae CIT2-GFP strain, flow cytometry, 3 h; 100 means same as DMSO wells; GFP response vs DMSO, % at 10 µM; 0.065% of 320,000 active; AID 2029;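 active = GFP response relative to DMSO above a set limit, near the screen mean plus 3 SD, cut at about 150% in these data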;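 note: ratio of well median GFP fluorescence to mean of DMSO wells on the plate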
AGP1 TOR yeast: yeast TOR pathway AGP1-GFP modulation; S. cerevisiae AGP1-GFP multiplex flow cytometry, 3 h; GFP as percent of DMSO wells; GFP response vs DMSO, % at 10 µM; 0.02% of 320,000 active;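 active = GFP response relative to DMSO above a set limit, near screen average plus 3 SD, cut at about 150% in these data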;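 note: median GFP channel fluorescence of the gated AGP1 strain per well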
RPL19A-GFP yeast: modulators of TOR pathway RPL19A-GFP in S. cerevisiae | S. cerevisiae RPL19A-GFP strain, flow cytometry, 3 h; active compounds read low | percent response vs DMSO, % at 10 µM | 0.3% of 330,000 active;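 active = percent response vs DMSO below 50%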;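 note: median channel GFP fluorescence of the barcoded RPL19A-GFP strain; ratio of sample median GFP to plate DMSO average so 100% = DMSO; lower means less RPL19A-GFP as with rapamycin TOR inhibition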
MEP2-GFP yeast: yeast TOR pathway MEP2-GFP modulation. S. cerevisiae MEP2-GFP strain, flow cytometry GFP, 3 h; 100% = DMSO control level. 0.51% of 330,000 active. GFP response vs DMSO, % at 10 µM. AID 2016;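 active = GFP response versus DMSO above a set limit, roughly screen mean plus 3 SD, cut at about 180% in these data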;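 note: median GFP fluorescence of the barcode-gated MEP2-GFP cells per well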
LAP4-GFP pick2: yeast LAP4-GFP modulation, second cherry pick; shares compounds with LAP4-GFP MLPCN; S. cerevisiae LAP4-GFP strain, flow cytometry GFP, 3 h; GFP response vs DMSO, % at 10 µM; 20% of 590 active; AID 2621;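 active = GFP signal as percent of the solvent control above about 150%, meaning raised reporter expression, limit read from the data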;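 note: ratio of well median GFP fluorescence to plate DMSO mean so 100% = DMSO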
MEP2-GFP pick2: reconfirmed MEP2-GFP TOR pathway modulator in yeast. shares compounds with LAP4-GFP MLPCN. S. cerevisiae MEP2-GFP strain, flow cytometry GFP, 3 h. GFP response vs DMSO, % at 10 µM. 10% of 590 active;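 active = GFP signal above 150% of the solvent control wells, that is a rise of more than half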;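 note: median channel GFP fluorescence of all gated yeast cells per well; ratio of median GFP to plate DMSO average so 100% = DMSO level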
RPL19A GFP CP2: yeast RPL19A-GFP TOR reporter modulation, second cherry pick | S. cerevisiae RPL19A-GFP strain, flow cytometry GFP, 3 h; active compounds read low; 100% means same as DMSO wells | shares compounds with LAP4-GFP MLPCN | 3% of 590 active | GFP response vs DMSO, % at 10 µM | AID 2623;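 active = under 65% GFP response relative to DMSO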;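 note: median GFP channel fluorescence per well over the all cells gate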
CIT2 GFP CP2: yeast CIT2-GFP TOR reporter modulation, second cherry pick; shares compounds with LAP4-GFP MLPCN; S. cerevisiae CIT2-GFP strain, flow cytometry GFP, 3 h; DMSO control wells read 100%; GFP response vs DMSO, % at 10 µM; 8% of 590 active; AID 2624;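 active = GFP response vs DMSO above about 150%, limit read from the data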;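 note: median green fluorescence per well over all gated yeast cells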
AGP1 GFP CP2: second confirmation of modulators of TOR reporter AGP1-GFP in yeast. shares compounds with LAP4-GFP MLPCN. S. cerevisiae AGP1-GFP strain, flow cytometry GFP, 3 h. percent response vs DMSO, % at 10 µM. 590 tested, under 10 active. AID 2643;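 active = over 150 percent of DMSO response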;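 note: median GFP channel fluorescence over all cells without mother daughter split; sample median GFP divided by mean DMSO control so 100% equals DMSO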
s288c autofluor: compound is autofluorescent in yeast s288c cells; shares compounds with LAP4-GFP MLPCN; S. cerevisiae s288c, 520 nm autofluorescence, flow cytometry, 3 h; active compounds read high; zero means same as solvent-only cells; fluorescence change (kMESF span) at 33 µM; 610 tested, under 10 active;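 active = fluorescence span over the dose series, or activity score, above about 33, limit read from the data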
Yeast autofl DR: yeast s288c autofluorescence artifact in dose response; shares compounds with LAP4-GFP MLPCN; S. cerevisiae s288c parental, compound autofluorescence, flow cytometry, 3 h; fluorescence change (span) at 33 µM; 110 tested, under 10 active; AID 488829;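 active = fluorescence change span, or the activity score built from it, above 25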
TORC1 bypass: stops wildtype yeast growth while TORC1 bypass cells still grow. growth rating (0-3) at 30 µM. 120 tested, under 10 active. S. cerevisiae BY4741 spot growth rating, 48-72 h; active compounds read low. shares compounds with LAP4-GFP MLPCN;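 active = growth rating at most 1 for wild type yeast while the TORC1 bypass strain still grows fully, rated 3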
* marks the source's active call; other numbers are inactive results; nt = no result given.

SMILES	LAP4-GFP MLPCN	CIT2-GFP yeast	AGP1 TOR yeast	RPL19A-GFP yeast	MEP2-GFP yeast	LAP4-GFP pick2	MEP2-GFP pick2	RPL19A GFP CP2	CIT2 GFP CP2	AGP1 GFP CP2	others
Cn1c(SCC(=O)Nc2ccccc2F)nnc1C1CCCCC1	82	91	94	97	98	nt	nt	nt	nt	nt
O=C(OCn1ncc(Br)c(Br)c1=O)c1ccc(F)cc1	236*	nt	81	90	85	nt	nt	nt	nt	nt	s288c autofluor=0.61;Yeast autofl DR=0.36;TORC1 bypass=2
COc1cc(N=c2ssnc2Cl)cc(OC)c1	151*	74	84	91	90	114	110	93	121	96	s288c autofluor=1
CC(=O)COc1cc(C)cc2oc(=O)cc(-c3ccccc3)c12	101	104	103	102	104	nt	nt	nt	nt	nt
CC(=O)NCC1CCCN(Cc2cn(-c3ccccc3)nc2-c2ccc3c(c2)OCO3)C1 (stereo not given)	192*	91	117	81	112	96	96	100	111	99
COc1ccccc1NC(=O)C(C)N1C(=O)C2CCCCC2C1=O (stereo not given)	108	97	99	103	107	nt	nt	nt	nt	nt
Cc1ccc(S(=O)(=O)c2ccc([N+](=O)[O-])cn2)cc1	146	84	95	77	100	nt	nt	nt	nt	nt	s288c autofluor=0.92;Yeast autofl DR=0.57;TORC1 bypass=3
Cc1ccc(OCCSc2nnc(C)c(=O)n2N)cc1	90	nt	101	89	108	nt	nt	nt	nt	nt
O=C1c2ccccc2C(=O)N1OS(=O)(=O)c1ccccc1	223*	96	80	87	90	144	160*	72	112	82	s288c autofluor=2.1
CCOC(=O)N1CCN(c2ccncc2S(=O)(=O)N2CCCCC2)CC1	105	100	100	102	98	nt	nt	nt	nt	nt
Cc1cc(Cl)ccc1NC(=O)c1ccc2c(c1)CCN2S(C)(=O)=O	94	97	100	101	104	nt	nt	nt	nt	nt
CC(=O)c1cccc(NC(=O)COc2ccccc2)c1	106	103	95	102	106	nt	nt	nt	nt	nt
CC(C)c1cc(-c2cc(C(=O)Nc3ccccc3)on2)nc(NC2CCCC2)n1	110	88	88	97	90	101	105	99	89	99
CC(Cc1nnc(SCC(=O)O)n1N)c1ccccc1 (stereo not given)	96	96	103	99	101	nt	nt	nt	nt	nt
Cc1cccc(NC(=O)C2CCN(S(=O)(=O)c3c(C)c(C)cc(C)c3C)CC2)n1	112	92	110	101	102	nt	nt	nt	nt	nt
COc1ccc(NC(=O)CSc2nnc(NC(=O)C3CCC3)s2)cc1	90	105	93	105	106	nt	nt	nt	nt	nt
CCCc1c(O)nc(SCCN(CC)CC)n(C(=O)c2ccccc2)c1=O	116	115	28	36*	248*	97	102	99	96	99
CCC(=O)Nc1ccc(NC(=O)c2cc3ccccc3o2)c(OC)c1	101	104	110	102	99	nt	nt	nt	nt	nt	s288c autofluor=0.1
C/C(=N\NC(=O)c1cccc(Br)c1)c1ccccn1	169*	96	87	111	113	nt	nt	nt	nt	nt	s288c autofluor=0.91;Yeast autofl DR=0.16;TORC1 bypass=3
O=C(/C=C/c1ccc(F)cc1)NC(=S)Nc1ccccc1	92	92	91	101	109	nt	nt	nt	nt	nt
O=[N+]([O-])c1ccc(S(=O)(=O)c2ccccc2)nc1	177*	92	94	71	125	nt	nt	nt	nt	nt	s288c autofluor=0.4
CCc1ccc(/C=C/C(=O)c2cc(Br)ccc(=O)c2O)cc1	146	78	68	93	109	156*	122	78	146	77	s288c autofluor=8.2
COC(=O)Cc1csc(NC(=O)CSc2nncn2C)n1	169*	82	109	88	106	131	100	100	110	99
OC(CNC1CCCC1)COc1ccc(-c2ccccc2)cc1 (stereo not given)	100	96	98	98	100	nt	nt	nt	nt	nt
CNc1nc(N)cc(Nc2ccccc2F)n1	nt	nt	nt	nt	nt	nt	nt	nt	nt	nt	TORC1 bypass=3
SMILES	LAP4-GFP MLPCN	CIT2-GFP yeast	AGP1 TOR yeast	RPL19A-GFP yeast	MEP2-GFP yeast	LAP4-GFP pick2	MEP2-GFP pick2	RPL19A GFP CP2	CIT2 GFP CP2	AGP1 GFP CP2	others
O=C(OCn1ncc(Br)c(Br)c1=O)c1ccccc1Cl	203*	84	96	88	90	nt	nt	nt	nt	nt	s288c autofluor=0
CCC(C)NC(=O)CS(=O)Cc1nc(-c2cccc(C)c2)oc1C (stereo not given)	156*	123	118	86	128	104	103	99	100	98
CC(C)Oc1ccc(C(=O)Nc2c3c(nn2-c2ccccc2)CS(=O)(=O)C3)cc1	96	105	104	100	97	nt	nt	nt	nt	nt
Cc1c(C(=O)Nc2nc(-c3ccccn3)cs2)oc2ccccc12	220*	68	55	82	113	187*	134	107	129	98	s288c autofluor=1;Yeast autofl DR=0.87;TORC1 bypass=3
COc1ccc([N+](=O)[O-])c(S(=O)(=O)c2ccccc2)n1	218*	84	108	73	85	nt	nt	nt	nt	nt	s288c autofluor=0.81;Yeast autofl DR=0.21;TORC1 bypass=3
Clc1cnc(N/N=C/c2cccs2)c(Cl)c1	158*	92	83	99	98	nt	nt	nt	nt	nt	s288c autofluor=0.41
COc1ccc([C@@]2(C(C)C)ON(c3ccccc3C(F)(F)F)C2=O)cc1	106	104	97	96	93	118	106	104	106	97	s288c autofluor=-0.2
CNc1nc(N)c([N+](=O)[O-])c(NC2CCCCC2)n1	82	125	89	117	130	nt	nt	nt	nt	nt	Yeast autofl DR=0.21;TORC1 bypass=3
